Hits are enriched below; roughly 19% of the tested compounds scored in any of these assays.
Pf growth 96h = inhibits malaria parasite growth, 96 h. P. falciparum luciferase reporter growth, 96 h. Potency, µM (doses to about 28.7 µM), for inactives: at the top dose activity change, negative = inhibition, usual class: inhibitors. 320,000 compounds, 6.9% hits. AID 504834; also: potency is read from the fitted curve at half-maximal effect; % is scaled to controls: 0 for no effect and ±100 for the full control effect
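Readout is luminescence from an integrated firefly luciferase in P. falciparum. Red cells, 2% hematocrit and 0.05% parasitemia final, were cultured with compound through two parasite generations (96 hours) at 37 C, 5% CO2.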
Shiga inhibitor = Shiga toxin inhibition | Vero cells, Shiga toxin protein synthesis inhibition reporter | inhibition, % at 38.7 µM | 290,000 compounds, 9.2% hits | AID 2315; in the data active = inhibition mostly above about 28%, no sharp cut-off; inactive = mostly below about 43%; also: 0% is about no effect
SARS PLP yeast = inhibitors of SARS-CoV papain-like protease in yeast. Potency, µM (series often up to 32.9 µM), for inactives: at the top dose activity, positive = growth rescue, hits mostly activators. S. cerevisiae expressing SARS-CoV PLpro, growth rescue. 330,000 compounds, 0.19% hits; calls by dose curve; also: potency is read from the fitted curve at half-maximal effect; 0% is about no effect; nearly all actives have a fitted effect of over 55% in size
Pf growth 48h = P. falciparum growth inhibition at 48 hours (one generation) | AID 504832 | P. falciparum luciferase growth in erythrocytes, 48 h | Potency, µM (series often up to 28.7 µM), inactives show top-dose activity change, negative = inhibition, most hits filed as inhibitors | 310,000 compounds, 5.9% hits; also: potency is read from the fitted curve at half-maximal effect; % is scaled to controls: 0 for no effect and ±100 for the full control effect
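Here the parasites carry a stable luciferase gene and grow inside erythrocytes in Albumax-based RPMI medium with compound for one erythrocytic cycle. Activity is scored as loss of luminescent signal.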
AMA1 RON2 block = AMA1-RON2 (P. falciparum) interaction inhibition. Potency, µM (top dose mostly 58.2 µM), without a hit: at the top dose activity change, negative = inhibition, most hits filed as inhibitors. AlphaScreen AMA1-biotinylated RON2 peptide binding. 360,000 compounds, 0.2% hits;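 also: potency is read from the fitted curve at half-maximal effect; 0% = vehicle wells and -100% = peptide control; nearly all actives have a fitted effect of over 45% in size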
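AMA1 (3D7) with his tag at 25 nM final met compounds first, then biotinylated RON2 peptide at 25 nM; detection used donor plus acceptor beads, 10 µg/mL apiece, read by AlphaScreen after 30 min at room temperature.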
Cycloheximide cs = affects cycloheximide protein synthesis inhibition readout, counter-screen; cell reporter, cycloheximide protein synthesis inhibition counterscreen; max response, %; 300,000 compounds, 12% hits; in the data active = max response mostly above about 13%, no sharp cut-off; inactive = mostly below about 14%; also: read at 38.3 µM for the half of the compounds with a filed dose; 0% is about no effect
* hit, by the source's call; ? = inconclusive; . = no result shown; [ ] = another dose, or the depositor's remark. Unless noted, calls follow the shape of the dose curve; as a rule, active = well fitted curve in the direction sought with a large enough effect; inconclusive = small, poorly fitted or top-dose-only effect, or another doubt; inactive = no such curve, though single readings can be large; an effect the other way counts as inactive or inconclusive.

SMILES	Pf growth 96h	Shiga inhibitor	SARS PLP yeast	Pf growth 48h	AMA1 RON2 block	Cycloheximide cs
CCN(CC)C(=O)c1cc(Cl)ccc1NC(=O)c1ccco1	6%	-5	0%	5%	-19%	-5
O=C(COc1ccccc1C(=O)Nc1ccccc1)c1ccc(Br)cc1	0%	-14	1%	?	3%	-1
CCCC(=O)C1=C(O)C(C(=O)OC)C(C)(C)CC1=NCc1ccccc1 (stereo not given)	7.4µM*	-5	-1%	?	-1%	0
O=C(Nc1ccc(F)c(F)c1)NC1CCCCC1	0%	50*	-4%	64%	-1%	30*
Cc1ccc(-c2nc3ccccc3c(=O)n2O)cc1	?	19	4%	?	6%	5
CC(=NCc1ccco1)c1c(C)[nH]n(-c2nc3ccccc3s2)c1=O	?	56*	1%	185%	1%	48*
CCC1=C(OC(=O)N(CC)CC)N2C(=O)OC(=NCC(=O)OC)[C@]2(Cc2ccccc2)[C@H]2C1=CC[C@H]1C(=O)N(c3ccccc3)C(=O)[C@H]12	9.3µM*	-4	1%	6.6µM*	4%	-4
Cc1occc1C(=O)NNC(=O)c1ccccc1C(=O)O	100%	69*	-1%	101%	2%	24*
Cc1ccc(SCC(=O)NC2CCS(=O)(=O)C2)cc1 (stereo not given)	42%	14	0%	40%	-2%	-5
Cc1cc(C(=O)CN2C(=O)NC3(CCCCC3C)C2=O)c(C)n1Cc1cccs1 (stereo not given)	-28%	75*	-18%	18%	-12%	101*
Cc1nnc(SCC(=O)NC2CCCC(C)C2C)n1N (stereo not given)	.	.	-9%	.	-13%	.
O=P(O)(O)OC(CO)CO	.	-10	.	.	.	-2
O=C1C=C(c2cccc(Br)c2)C[C@@H](c2ccc3c(c2)OCO3)C1	?	.	-22%	4.7µM*	-24%	.
COc1ccc(C(=O)Nc2ccc3c(c2)OCCO3)cc1S(=O)(=O)N1CCOCC1	10µM*	.	-17%	?	-17%	.
O=C(CCn1cccn1)N1CCCC(N2CCN(c3cccc(Cl)c3)CC2)C1 (stereo not given)	65%	8	-4%	-18%	-5%	8
CCC(=O)NCCC(c1ccco1)c1ccccc1OC (stereo not given)	10µM*	-3	-7%	?	-2%	13
O=C(COC(=O)c1ccc(Cl)c(S(=O)(=O)N2CCCCCC2)c1)Nc1ccccc1	0%	56*	-15%	11%	3%	35*
COc1ccc(CCNC(=O)CCS(=O)(=O)Cc2ccccc2C)cc1OC	31%	31	-1%	2%[0.00184 µM]	4%	-3
CSc1ccccc1C(=O)N1CCN(c2ccc(F)cc2)CC1	21%	-10	-6%	.	-4%	23
Cc1cc(CNC(=O)CC2C(=O)NCCN2Cc2ccc(-c3ccccc3)cc2)nn1C (stereo not given)	9.3µM*	-1	9%	-13%	18%	2
Cc1ccc(C(=O)N2CC=C(c3ccccc3)CC2)s1	1%	.	1%	10µM*	0%	.
Cc1cc2c(SCC(=O)NCC3CCCO3)ncnc2s1 (stereo not given)	-13%	-3	1%	-2%	-6%	8
O=C(NC(CO)(CO)CO)c1coc(=O)c(Br)c1	?	1	3%	?	8%	10
Cc1ccc(C(=O)Nc2sc3c(c2C(=O)O)CCC(C)C3)o1 (stereo not given)	.	.	-4%	.	2%	.
Cc1cccc(NC(=O)c2ccc(S(=O)(=O)N3CCC(C)CC3)cc2)n1	?	14	-6%	?	16%	10
SMILES	Pf growth 96h	Shiga inhibitor	SARS PLP yeast	Pf growth 48h	AMA1 RON2 block	Cycloheximide cs
Cc1cc(C(=O)CSc2ccc(F)cc2)cc(C)c1O	83%	61*	-2%	42%	-9%	35*
Cc1ccc(/C=C2\SC(N)=NC2=O)s1	10%	12	-8%	36%	-4%	15
Oc1ccc(CNc2cccc(F)c2F)c2cccnc12	?	.	2%	10µM*	.	.
CC(C)C(c1nnnn1Cc1ccccc1)N(CCCO)Cc1cc2cc3c(cc2[nH]c1=O)OCO3 (stereo not given)	45%	-5	-2%	7.4µM*	33%	-3
COc1ccc(C(=O)OCCc2ccc(O)cc2)cc1	360%	50*	-19%	281%	23%	38*
Cc1ccccc1N(C(=O)CNC(=O)c1ccco1)C(C(=O)NC1CCCC1)c1ccncc1 (stereo not given)	22%	-10	-3%	?	9%	-5
O=C(Nc1ccc(-c2nc3ccccc3s2)c(O)c1)C1=COCCO1	180%	73*	14%	87%	-4%	131*
COc1ccc(C2CCCN2C(=O)c2cccs2)cc1 (stereo not given)	?	-20	3%	-4%	-1%	-5
COc1cccc(C(=O)NCc2cccnc2)c1	.	-11	5%	6%	6%	7
CN(C1CCCCC1)S(=O)(=O)c1ccccc1	.	-14	2%	18%	-7%	-2
CN(C(=O)COC(=O)/C=C/c1ccc2ccccc2n1)c1c(N)n(Cc2ccccc2)c(=O)[nH]c1=O	?	.	3%	?	25%	.
O=C(Nc1nnc(-c2ccncc2)o1)c1cccc(N2C(=O)CCC2=O)c1	49%	-8	1%	0%	27%	-1
Cc1occc1C(=O)NNC(=O)c1ccccc1Br	55%	28*	-20%	46%	5%	12
CC(=O)c1cccc(NC(=O)c2ccc(C(=O)Nc3cccc(C(C)=O)c3)nc2)c1	?	39	-1%	4%	-8%	-4
O=C(NNC(=O)C1C2CCCCC21)c1coc(=O)c(Br)c1 (stereo not given)	9%	57*	1%	76%	72%	51*
COc1cccc(CNC(=O)C2CCCN(S(=O)(=O)c3cnc[nH]3)C2)c1 (stereo not given)	?	-12	0%	.	-2%	-8
O=C(NCc1ccc(F)cc1)c1ccc(S(=O)(=O)N2CCCC2)cc1	.	.	.	.	-11%	.
CCCN1C(=O)c2cc(C(=O)Nc3ccccc3OC)ccc2C1Nc1ccccc1OC (stereo not given)	?	18	0%	10µM*	3%	-2
COc1ccc(-c2cc(=O)c3cc(OC)ccc3[nH]2)cc1	67%	94*	-3%	131%	-8%	61*
C=C(C)CSc1nc2sc3c(c2c(=O)n1-c1ccc(C)cc1)CCN(C)C3	0.93µM*	8	-1%	1.3µM*	-1%	-1
O=C(Nc1ccc2c(c1)OCCO2)C(=S)NCc1ccccc1	46%	82*	-3%	287%	107%	49*

Bioassay records deposited in PubChem BioAssay by National Center for Advancing Translational Sciences (NCATS).
